Measurements reported in PubChem BioAssay (NCI).
About 83,000 compounds went through this panel and 20% of them were active in at least one assay; those are over-represented in the sample as a whole.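 Plates (96-well) were seeded with cells, treated with compound at one concentration, and incubated for 48 hours before percent growth was determined.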 A number with no mark means an inactive call. Active and inactive are the calls of the source. The calls were made as follows: active = growth percent below 10; inactive = the rest.

These compounds were tested on MDA-MB-468 breast (assay: NCI-60 one-dose screen, 48 h (100 = growth as untreated, 0 = no growth, -100 = all killed)). Conditions: 10 µM unless noted.
In the case of `CC(=O)C1=C(O)C=C2Oc3c(C(=O)/C=C/c4cc(Cl)cc(Cl)c4)c(O)c(C)c(O)c3[C@]2(C)C1=O`, the growth is reported as -41.7% (active). With `COc1ccc(-c2nnc(SCC(=O)Nc3ccc(/C(C)=N\O)cc3)n2-c2ccccc2)cc1OC` the growth was 78.5%. `Cc1ccc(Cl)cc1NC(=O)c1sc2nc3c(cc2c1N)C(=O)CCC3` was tested, and the growth was 8.44% (active). Work on `CCOC(=O)c1c(C)nc2c(c1N)C(=O)C(=O)N2CCc1ccc(OC)c(OC)c1` yielded a growth of 49%. Work on `COc1ccc(C2=CN3CC=CCC3CC2=O)cc1` (stereo not given) yielded a growth of 107%. `COc1ccc(/C(=C\c2ccc3c(c2)OCO3)C(=O)Nc2nc3ccccc3s2)cc1` gave a growth of 114%. Compound `COC(=O)[C@]12CC[C@@H](C)[C@H](C)[C@@H]1C1=CC(=O)[C@@H]3[C@@]4(C)C[C@@H](O)[C@H](O)[C@@]5(C)COC(=C45)C[C@@]3(C)[C@]1(C)CC2` has a growth of 44.2%. With `COc1cccc(C(=O)OCCn2nc3c4c(cccc42)C(=O)c2ccccc2-3)c1O` the growth was 24.9%. `c1ccc(CN=C(NCc2ccccc2)NCc2ccccc2)cc1` was tested, and the growth was -14.8% (active). In the case of `O=C1c2ccccc2C(=O)N1/N=C/c1ccc2c(c1)OCO2`, the growth is reported as 103%. Work on `COc1cc(CN(CCC(O)N2CCCC2=O)Cc2ccc3c(c2)OCO3)cc(OC)c1OC` (stereo not given) yielded a growth of 119%. For `COc1cc(NS(=O)(=O)c2ccc(N)cc2)ncn1`, the growth was 105%. Work on `COc1ccc(-c2nc3ccc(-c4nc5ccc(N6CCN(c7ccc(F)cc7)CC6)cc5[nH]4)cc3[nH]2)cc1OC` yielded a growth of 67.4%. In the case of `CCOC(=O)c1cc(C(=O)c2cc(OC)c(OC)c(OC)c2)n2c1ccc1ccccc12`, the growth is reported as 1.54% (active). Compound `Cc1nn(-c2ccc(-c3ccc(OC(F)(F)F)cc3)cc2)c2nc(-c3ccccc3)nc(N)c12` has a growth of 82.6%. For `COc1cccc(-c2cc(-c3cc4ccccc4oc3=O)nc(N)n2)c1`, the growth was 92.7%. `CNC(=O)c1[nH]cc(-c2ccc(OC)cc2)c1-c1cc(OC)c2c(c1OC)OCO2` was tested, and the growth was 97.7%. With `CC1=C(C)C(=O)C(Nc2ccc(C)c(C)c2)=C(Br)C1=O` the growth was 1.26% (active). `CCCCOC(=O)c1ccccc1O` was tested, and the growth was 95.7%. `Cc1ccc(F)cc1NC(=O)c1cc(Cl)ccc1Nc1ccccc1` gave a growth of 61.8%. With `COc1ccc(-c2nn(-c3cccc(Cl)c3)cc2-c2cc(-c3ccc(Br)cc3)[nH]c(=O)c2C#N)cc1` the growth was 75.1%. For `COc1ccc(-c2nc(Cl)c3c(C)nn(-c4ccc(F)cc4)c3n2)cc1`, the growth was 105%. With `CC(=O)NC(CCC(=O)c1ccccc1)C(=O)O` (stereo not given) the growth was 93.6%. `CCSc1nc2scc(C)c2c(=O)[nH]1` gave a growth of 110%. With `COc1cccc(Nc2nc(NCCO)c3ccccc3n2)c1` the growth was 75.7%. For `COc1cc(-c2nn(-c3cccc(NC(=O)Nc4cccc(C(F)(F)F)c4)c3)cc2-c2ccncc2)ccc1Cl`, the growth was -27.6% (active). With `COc1cc(CNC(=O)CCCCC[P+](c2ccccc2)(c2ccccc2)c2ccccc2)c(OC)c2c1OCO2` the growth was 6.74% (active). Work on `c1c[nH]c(CNC2CCCCC2)c1` yielded a growth of 141%. With `COc1cc(C(=O)/C=C/c2cc(-c3ccc4c(c3)OCO4)n[nH]2)cc(OC)c1OC` the growth was 29.1%. With `O=C(N/N=C/c1ccccc1O)Nc1nn[nH]n1` the growth was 97.6%. Compound `CSc1ccc(OC(C)=O)cc1C` has a growth of 93.8%. `COc1ccc2c(c1)nc(N)c1c3cc(C)c(C)cc3cn21` showed a growth of 48.3%. In the case of `Cc1n(Cc2ccc3ccccc3c2)cc[n+]1Cc1ccc2ccccc2c1`, the growth is reported as -22.8% (active). Compound `O=[N+]([O-])c1ccc(N=Nc2ccc(O)c3ccccc23)cc1` has a growth of 26.7%. `Cc1cc(O)c2c(c1)C[C@H]1[C@@H]3CC[C@H]4CC(=O)CC[C@]4(C)[C@H]3CC(=O)[C@]21C` showed a growth of 71.4%. For `CC1=Nc2cnc(Nc3ccc(OCCN4CCCC4)cc3)nc2Nc2ccccc21`, the growth was 57%. With `N#CC1=C(N)Oc2c(ccc3ccccc23)C1c1cc2ccccc2n2nnnc12` (stereo not given) the growth was -8.83% (active). Compound `COc1ccc(-c2nnc(SCC(=O)Nc3ccc(C(=O)/C=C/c4ccccc4)cc3)o2)cc1OC` has a growth of 91.1%. For `COc1cc(-c2cc(-c3cc4c([nH]c5ccccc54)c(-c4cc(OC)c(OC)c(OC)c4)n3)cc(-c3ccccc3)n2)cc(OC)c1OC`, the growth was 8.91% (active). With `O=S(=O)(NCCCNc1nccc(-c2[nH]c(-c3ccccc3)nc2-c2ccc(Cl)c(O)c2)n1)c1cccc2ccccc12` the growth was 36.7%.
